This note sets out measurements from PubChem BioAssay (EPA / NIEHS).

The target in test [1] is Bile acid receptor (Homo sapiens) (UniProt Q96RI1). Description: ATG_IR1_CIS: Attagene CIS-FACTORIAL HepG2 Assay for human Nuclear Receptor Subfamily 1 Group H Member 4 (NR1H4), IR1 submotif (AID 2282946). Conditions: IR1 reporter transcription, actives raise or lower the signal. The method in brief:
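HepG2 cells transiently transfected with multiplexed cis-element reporter units read endogenous transcription factor activity. After 24 h compound exposure, reporter mRNA was quantified by RT-PCR, fluorescent labelling, HpaI digestion and capillary electrophoresis; bidirectional fitting versus DMSO baseline.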

The nature of test [2]: ATG_GRE_CIS: Attagene CIS-FACTORIAL HepG2 Assay for human Glucocorticoid Response Elements (GRE) (AID 2282947). As to conditions: HepG2 GRE cis-reporter, Attagene multiplex mRNA; actives raise or lower the signal. The method, boiled down: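 Reporter transcripts read by RT-PCR with capillary electrophoresis fluorescence after a 24 h chemical exposure of HepG2 cells transiently transfected with multiple cis-element reporter units. Gain or loss fitted against DMSO.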

A short description of test [3]: ATG_ISRE_CIS: Attagene CIS-FACTORIAL HepG2 Assay for human Interferon Regulatory Factor 1 (IRF1) binding to an Interferon-Stimulated Response Element (ISRE) (AID 2282948). As to conditions: HepG2 ISRE cis-reporter (Attagene), mRNA transcription readout; actives raise or lower the signal. The method, boiled down:
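Read-out: fluorescent RT-PCR products resolved by capillary electrophoresis, reporting endogenous transcription factor activity via ISRE-driven reporter mRNA in transfected HepG2 cells dosed for 24 h; gain or loss fitted relative to DMSO.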

Test [4] in a line: ATG_M_32_CIS: Attagene CIS-FACTORIAL HepG2 Assay for M32 Transcription Factor (Internal Marker) (AID 2282949).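 Also: background control marker of the multiplexed CIS panel rather than a real target.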 As to conditions: HepG2 Attagene cis-factorial M32 reporter, mRNA; actives raise or lower the signal. The method in brief:
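HepG2 human liver cells transiently transfected with cis-promoter-driven multiple reporter transcription units, dosed 24 h. Reporter mRNA quantified by RT-PCR, FAM-labelled primer extension, HpaI digest and capillary electrophoresis; bidirectional fit versus DMSO baseline.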

Test [5] in a line: ATG_M_06_CIS: Attagene CIS-FACTORIAL HepG2 Assay for M06 Transcription Factor (Internal Marker) (AID 2282950). As to conditions: HepG2 Attagene CIS-FACTORIAL M06 internal marker reporter; actives raise or lower the signal. The method in brief:
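Fluorescence-labelled RT-PCR products from cis-promoter reporter units, cut with HpaI and resolved by capillary electrophoresis, give the signal. Cells are human HepG2, dosed for 24 h. Serves as background control, fitted relative to DMSO.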

Test [6] concerns the target Hypoxia-inducible factor 1-alpha (Homo sapiens) (UniProt Q16665). Description: ATG_HIF1a_CIS: Attagene CIS-FACTORIAL HepG2 Assay for human Hypoxia Inducible Factor 1 (HIF1A) (AID 2282951). Conditions: HepG2 Attagene cis-factorial HIF1a reporter transcription; actives raise or lower the signal. The method, boiled down: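 HepG2 cells transiently transfected with multiplexed cis-promoter reporter units; reporter mRNA read 24 h after dosing by RT-PCR, 6-FAM primer-extension labelling, HpaI digestion and capillary electrophoresis. Bidirectional fit versus DMSO baseline.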

In test [7] the target is Hepatocyte nuclear factor 6 (Homo sapiens) (UniProt Q9UBC0). Description: ATG_HNF6_CIS: Attagene CIS-FACTORIAL HepG2 Assay for human Hepatocyte Nuclear Factor 6 (HNF6) (AID 2282952). Conditions: HepG2 Attagene cis-factorial HNF6 reporter transcription; actives raise or lower the signal. The method in brief:
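Readout: fluorescent reporter-transcript fragments resolved by capillary electrophoresis after RT-PCR, reflecting endogenous factor activity in transfected HepG2. Exposure 24 h. Gain or loss of signal fitted bidirectionally against DMSO.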

The target of test [8] is Heat shock factor protein 1 (Homo sapiens) (UniProt Q00613). Description: ATG_HSE_CIS: Attagene CIS-FACTORIAL HepG2 Assay for human Heat Shock Transcription Factor 1 (HSE) (AID 2282953). Conditions: HepG2 HSE cis-reporter, Attagene RNA transcription; actives raise or lower the signal. The method in brief:
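After a 24 h incubation with test chemical, transfected HepG2 cells were harvested for RNA; reporter transcripts were measured by RT-PCR and capillary electrophoresis. Values reflect gain or loss of signal relative to DMSO.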

The nature of test [9]: ATG_MRE_CIS: Attagene CIS-FACTORIAL HepG2 Assay for human Metal Responsive Element (MRE) (AID 2282954). Conditions: HepG2 MRE cis-reporter transcription, Attagene multiplex; actives raise or lower the signal. The method in brief:
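Endogenous MRE-dependent transcription read as reporter mRNA in transiently transfected human HepG2 cells at 24 h. RNA reverse-transcribed, PCR-amplified, labelled and resolved by capillary electrophoresis; gain or loss relative to DMSO.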

In test [10] the target is Paired box protein Pax-6 (Homo sapiens) (UniProt P26367). Description: ATG_Pax6_CIS: Attagene CIS-FACTORIAL HepG2 Assay for human Paired Box 6 (PAX6) (AID 2282956). As to conditions: HepG2 CIS-FACTORIAL PAX6 reporter transcription, RNA readout; actives raise or lower the signal. The method, boiled down:
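Readout: reporter transcript fluorescence after RT-PCR and capillary electrophoresis. Cells: HepG2, transiently transfected with cis-regulated MRTUs. Exposure 24 h. Gain or loss of signal fitted bidirectionally relative to DMSO.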

Test [11] in a line: ATG_PPRE_CIS: Attagene CIS-FACTORIAL HepG2 Assay for human Peroxisome Proliferator-activated Response Element (PPRE) (AID 2282958). Conditions: HepG2 PPRE cis-element reporter, Attagene transcription factor profiling; actives raise or lower the signal. The method in brief:
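HepG2 cells transiently transfected with multiplexed cis-element reporter units measure endogenous transcription factor activity. After 24 h compound exposure, reporter mRNA is quantified by RT-PCR, 6-FAM labeling, HpaI digestion and capillary electrophoresis; bidirectional fits are made against DMSO baseline.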

In test [12] the target is Transcription factor Sp1 (Homo sapiens) (UniProt P08047). Description: ATG_Sp1_CIS: Attagene CIS-FACTORIAL HepG2 Assay for human Specificity Protein 1 (Sp1) (AID 2282961). Conditions: HepG2 Sp1 cis-reporter transcription, actives raise or lower the signal. The method in brief:
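HepG2 cells transiently transfected with multiple reporter transcription units driven by cis-regulatory elements; Sp1-responsive reporter mRNA measured 24 h after dosing by RT-PCR and capillary electrophoresis fluorescence, fitted bidirectionally against DMSO baseline.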

Test [13] is described as follows: ATG_SREBP_CIS: Attagene CIS-FACTORIAL HepG2 Assay for human Sterol Regulatory Element Binding (SREBP) (AID 2282962). Conditions: HepG2 Attagene cis-factorial SREBP reporter, mRNA; actives raise or lower the signal. The method in brief:
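Readout: fluorescent reporter-transcript peaks resolved by capillary electrophoresis after RT-PCR. Cells were human HepG2 carrying transfected cis-promoter reporter constructs, dosed for 24 h. Gain or loss of signal was fitted against DMSO controls.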

Test [14] in a line: ATG_TA_CIS: Attagene CIS-FACTORIAL HepG2 Assay for human TA Basal Promoter (AID 2282964). As to conditions: HepG2 Attagene CIS-factorial TA basal promoter reporter; actives raise or lower the signal. The method, boiled down:
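Multiplexed mRNA reporter assay, HepG2, 24 h. Reporter cDNA amplified, 6-FAM primer-extended, HpaI-cut, CE-sized; DMSO = negative control and baseline.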

Test [15] in a line: ATG_TCF_b_cat_CIS: Attagene CIS-FACTORIAL HepG2 Assay for human T-Cell-Factor with beta-catenin (TCF/b-cat) (AID 2282965). As to conditions: HepG2 TCF/beta-catenin cis-reporter transcription, actives raise or lower the signal. The method in brief:
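Endogenous TCF/LEF activity read as reporter transcript level via RT-PCR and capillary electrophoresis fluorescence in transfected HepG2, 24 h exposure; gain or loss of signal fitted against DMSO controls.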

Test [16] can be described thus: ATG_PBREM_CIS: Attagene CIS-FACTORIAL HepG2 Assay for human Phenobarbital-responsive Enhancer Module (PBREM) (AID 2282955). Conditions: HepG2 PBREM cis-reporter, Attagene multiplexed transcription; actives raise or lower the signal. The method, boiled down: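 HepG2 cells transiently transfected with multiple cis-regulated reporter transcription units; endogenous factor activity at the PBREM element measured as reporter mRNA 24 h after dosing, via RT-PCR and capillary electrophoresis of fluorescent fragments; bidirectional fitting versus DMSO.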

Test [17] is described as follows: ATG_PXRE_CIS: Attagene CIS-FACTORIAL HepG2 Assay for human Pregnane X Receptor Element (PXRE) (AID 2282957). As to conditions: HepG2 Attagene CIS-FACTORIAL PXRE reporter, mRNA; actives raise or lower the signal. The method in brief:
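Read-out: fluorescence of reporter-specific RT-PCR products resolved by capillary electrophoresis, fitted bidirectionally relative to DMSO. Human HepG2 liver cells carried transfected cis-promoter reporter units and were exposed to chemicals for 24 h.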

A short description of test [18]: ATG_RORE_CIS: Attagene CIS-FACTORIAL HepG2 Assay for human RAR-related Orphan Receptor Element (RORE) (AID 2282959). As to conditions: HepG2 Attagene cis-factorial RORE reporter, mRNA; actives raise or lower the signal. The method in brief: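 HepG2 cells transiently transfected with multiple cis-element reporter transcription units, exposed to chemical for 24 h. Reporter mRNA quantified by RT-PCR, 6-FAM primer-extension labeling, HpaI digestion and capillary electrophoresis; bidirectional fit versus DMSO baseline.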

Test [19] can be described thus: ATG_Sox_CIS: Attagene CIS-FACTORIAL HepG2 Assay for human SRY-box transcription factor (SOX) (AID 2282960). As to conditions: HepG2 Attagene cis-factorial SOX reporter, mRNA; actives raise or lower the signal. The method, boiled down: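 HepG2 cells transiently transfected with cis-element-driven multiple reporter transcription units, dosed 24 h; reporter mRNA measured by RT-PCR, FAM labelling, HpaI digestion and capillary electrophoresis. Bidirectional fit versus DMSO baseline.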

Test [20] has as its target Signal transducer and activator of transcription 3 (Homo sapiens) (UniProt P40763). Description: ATG_STAT3_CIS: Attagene CIS-FACTORIAL HepG2 Assay for human Signal Transducer and Activator of Transcription 3 (STAT3) (AID 2282963). As to conditions: HepG2, Attagene cis-factorial STAT3 reporter transcription; actives raise or lower the signal. The method in brief:
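Readout is reporter transcript quantified by RT-PCR and capillary electrophoresis, with 6-FAM primer extension and HpaI digestion. Total RNA is taken 24 h after dosing transiently transfected HepG2 carrying cis-regulated reporter units. Bidirectional fit against DMSO.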

Structures are written as SMILES. Calls of active or inactive are those of the source. The calls were made as follows: active = hit-call score of the fitted dose curve at least 0.9, where 1 is the maximum; inactive = score below 0.9.

Bile acid receptor (Homo sapiens), sequence (Q96RI1 whole entry, looked up): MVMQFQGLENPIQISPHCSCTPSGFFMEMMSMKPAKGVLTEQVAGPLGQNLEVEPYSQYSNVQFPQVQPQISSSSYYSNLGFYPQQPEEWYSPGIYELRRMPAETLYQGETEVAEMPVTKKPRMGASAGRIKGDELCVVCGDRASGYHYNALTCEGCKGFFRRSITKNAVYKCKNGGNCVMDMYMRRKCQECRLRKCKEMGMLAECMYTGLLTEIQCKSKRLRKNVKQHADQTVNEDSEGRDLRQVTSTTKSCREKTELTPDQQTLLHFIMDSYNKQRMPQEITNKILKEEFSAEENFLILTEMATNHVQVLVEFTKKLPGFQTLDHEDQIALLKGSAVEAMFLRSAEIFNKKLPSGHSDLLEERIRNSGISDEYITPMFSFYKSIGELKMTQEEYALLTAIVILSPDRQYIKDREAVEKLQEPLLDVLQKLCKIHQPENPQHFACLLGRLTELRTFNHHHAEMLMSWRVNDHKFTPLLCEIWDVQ
Signal transducer and activator of transcription 3 (Homo sapiens), sequence (P40763 whole entry, looked up): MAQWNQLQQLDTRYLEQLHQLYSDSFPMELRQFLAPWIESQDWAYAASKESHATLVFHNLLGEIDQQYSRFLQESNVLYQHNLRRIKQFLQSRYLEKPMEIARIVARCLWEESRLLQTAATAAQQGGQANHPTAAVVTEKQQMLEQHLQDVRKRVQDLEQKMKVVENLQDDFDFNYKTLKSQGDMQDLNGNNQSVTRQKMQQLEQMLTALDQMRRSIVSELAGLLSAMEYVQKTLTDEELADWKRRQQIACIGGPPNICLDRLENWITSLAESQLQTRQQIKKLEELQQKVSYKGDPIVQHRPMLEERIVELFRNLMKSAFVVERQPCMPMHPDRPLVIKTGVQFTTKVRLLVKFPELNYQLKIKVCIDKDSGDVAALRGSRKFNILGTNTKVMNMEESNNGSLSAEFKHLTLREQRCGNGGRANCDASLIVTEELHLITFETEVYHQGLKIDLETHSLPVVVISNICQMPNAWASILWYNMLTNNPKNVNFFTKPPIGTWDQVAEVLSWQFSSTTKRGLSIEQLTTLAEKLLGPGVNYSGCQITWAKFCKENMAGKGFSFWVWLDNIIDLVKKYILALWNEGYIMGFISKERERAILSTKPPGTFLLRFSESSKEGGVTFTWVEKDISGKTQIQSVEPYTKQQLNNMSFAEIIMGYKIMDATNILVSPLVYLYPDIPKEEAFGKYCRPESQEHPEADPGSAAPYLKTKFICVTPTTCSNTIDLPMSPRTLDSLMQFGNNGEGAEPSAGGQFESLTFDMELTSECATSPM
Hypoxia-inducible factor 1-alpha (Homo sapiens), sequence (Q16665 whole entry, looked up): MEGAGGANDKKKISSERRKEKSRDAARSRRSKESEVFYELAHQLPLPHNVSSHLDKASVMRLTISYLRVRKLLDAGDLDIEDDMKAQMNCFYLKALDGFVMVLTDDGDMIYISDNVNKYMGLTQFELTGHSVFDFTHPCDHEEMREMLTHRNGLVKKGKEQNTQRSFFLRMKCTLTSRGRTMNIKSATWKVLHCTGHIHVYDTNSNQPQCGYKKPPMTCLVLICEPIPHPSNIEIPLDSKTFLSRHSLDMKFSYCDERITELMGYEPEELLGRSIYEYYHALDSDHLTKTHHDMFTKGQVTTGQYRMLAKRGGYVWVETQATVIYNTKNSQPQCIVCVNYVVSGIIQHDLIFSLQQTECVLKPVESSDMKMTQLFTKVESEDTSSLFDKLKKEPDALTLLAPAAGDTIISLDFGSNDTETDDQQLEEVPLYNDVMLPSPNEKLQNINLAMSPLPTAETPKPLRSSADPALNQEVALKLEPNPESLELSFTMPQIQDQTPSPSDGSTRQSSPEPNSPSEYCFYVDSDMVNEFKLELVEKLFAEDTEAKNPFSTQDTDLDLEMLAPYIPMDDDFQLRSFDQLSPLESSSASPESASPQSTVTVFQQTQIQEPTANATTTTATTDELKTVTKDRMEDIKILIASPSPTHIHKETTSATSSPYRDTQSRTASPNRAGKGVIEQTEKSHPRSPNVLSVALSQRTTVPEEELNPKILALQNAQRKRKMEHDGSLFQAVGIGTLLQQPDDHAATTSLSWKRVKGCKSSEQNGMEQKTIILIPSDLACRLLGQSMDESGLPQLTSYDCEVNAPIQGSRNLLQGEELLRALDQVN
Heat shock factor protein 1 (Homo sapiens), sequence (Q00613 whole entry, looked up): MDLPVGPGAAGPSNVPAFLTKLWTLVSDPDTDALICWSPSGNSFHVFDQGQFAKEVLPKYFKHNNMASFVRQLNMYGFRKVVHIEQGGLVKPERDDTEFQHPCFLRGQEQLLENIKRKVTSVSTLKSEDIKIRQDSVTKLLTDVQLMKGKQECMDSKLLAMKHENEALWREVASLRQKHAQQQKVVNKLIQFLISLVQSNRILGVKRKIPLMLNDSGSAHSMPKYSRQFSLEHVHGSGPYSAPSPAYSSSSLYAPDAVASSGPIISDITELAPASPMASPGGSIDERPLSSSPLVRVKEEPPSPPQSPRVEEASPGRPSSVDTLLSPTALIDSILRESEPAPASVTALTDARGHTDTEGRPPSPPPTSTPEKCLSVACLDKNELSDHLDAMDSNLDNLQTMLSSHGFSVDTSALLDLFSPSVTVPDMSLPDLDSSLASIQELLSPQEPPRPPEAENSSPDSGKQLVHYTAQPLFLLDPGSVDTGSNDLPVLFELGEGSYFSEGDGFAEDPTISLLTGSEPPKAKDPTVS
Hepatocyte nuclear factor 6 (Homo sapiens), sequence (Q9UBC0 whole entry, looked up, the tested form may be a part): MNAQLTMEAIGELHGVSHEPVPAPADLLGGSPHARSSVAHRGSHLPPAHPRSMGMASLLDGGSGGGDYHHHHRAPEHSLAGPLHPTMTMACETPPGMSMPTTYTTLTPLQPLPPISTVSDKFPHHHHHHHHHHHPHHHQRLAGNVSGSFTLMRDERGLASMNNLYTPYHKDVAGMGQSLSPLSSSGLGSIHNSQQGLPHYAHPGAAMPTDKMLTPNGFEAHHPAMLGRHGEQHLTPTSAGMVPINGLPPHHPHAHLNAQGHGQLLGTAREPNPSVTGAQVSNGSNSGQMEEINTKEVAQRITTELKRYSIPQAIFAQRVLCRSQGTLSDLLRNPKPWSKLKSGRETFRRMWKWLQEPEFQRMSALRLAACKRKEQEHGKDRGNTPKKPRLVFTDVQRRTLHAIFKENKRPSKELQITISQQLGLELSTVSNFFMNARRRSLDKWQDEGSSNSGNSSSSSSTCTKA
Paired box protein Pax-6 (Homo sapiens), sequence (P26367 whole entry, looked up): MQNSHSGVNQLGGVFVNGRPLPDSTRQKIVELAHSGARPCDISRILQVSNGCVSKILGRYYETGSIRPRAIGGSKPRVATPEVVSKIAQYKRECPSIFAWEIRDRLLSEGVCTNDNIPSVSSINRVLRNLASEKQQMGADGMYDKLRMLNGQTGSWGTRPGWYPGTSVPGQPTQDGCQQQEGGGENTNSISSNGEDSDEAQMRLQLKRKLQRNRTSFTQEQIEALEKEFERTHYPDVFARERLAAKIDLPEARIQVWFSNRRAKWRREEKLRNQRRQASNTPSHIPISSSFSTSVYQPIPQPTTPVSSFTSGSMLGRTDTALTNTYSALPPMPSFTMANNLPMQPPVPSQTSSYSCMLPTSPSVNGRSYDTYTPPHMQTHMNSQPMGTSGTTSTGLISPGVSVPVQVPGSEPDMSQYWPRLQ
Transcription factor Sp1 (Homo sapiens), sequence (P08047 whole entry, looked up): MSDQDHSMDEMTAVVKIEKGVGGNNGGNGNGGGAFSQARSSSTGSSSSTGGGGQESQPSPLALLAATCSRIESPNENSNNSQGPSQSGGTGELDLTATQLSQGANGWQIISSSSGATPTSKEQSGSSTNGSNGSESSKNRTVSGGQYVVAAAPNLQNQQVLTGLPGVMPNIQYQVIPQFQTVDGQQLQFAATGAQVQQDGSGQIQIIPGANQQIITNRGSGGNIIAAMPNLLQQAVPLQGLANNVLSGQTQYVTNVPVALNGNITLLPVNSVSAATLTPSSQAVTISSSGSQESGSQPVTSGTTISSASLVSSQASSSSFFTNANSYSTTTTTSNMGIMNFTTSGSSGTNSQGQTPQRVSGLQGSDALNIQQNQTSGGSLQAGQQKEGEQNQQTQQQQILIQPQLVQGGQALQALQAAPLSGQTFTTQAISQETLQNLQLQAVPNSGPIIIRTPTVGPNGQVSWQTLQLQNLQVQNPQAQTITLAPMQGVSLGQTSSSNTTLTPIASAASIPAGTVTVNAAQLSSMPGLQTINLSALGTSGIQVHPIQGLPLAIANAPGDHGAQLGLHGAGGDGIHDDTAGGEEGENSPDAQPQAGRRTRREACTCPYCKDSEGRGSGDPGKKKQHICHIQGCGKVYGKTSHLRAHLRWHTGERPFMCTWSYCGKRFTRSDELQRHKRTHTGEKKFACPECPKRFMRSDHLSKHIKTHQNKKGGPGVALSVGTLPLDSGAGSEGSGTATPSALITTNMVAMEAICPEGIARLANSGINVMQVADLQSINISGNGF

As for `CCCCCc1ccc(Cl)cc1`, the compound was classed as inactive in [1], in [2], in [3], in test [4], in test [5] and in test [6]. Besides, the result in test [7], in [8], in [9], in test [10], in test [13] and in [14] was inactive. In addition, the call in test [15] was inactive. The AC50 is 25.9 µM (active) in test [11] and 177 µM (active) in test [12].
In the case of `OCCCS`, the result in [1], in test [2], in test [3], in [4], in test [5] and in [6] was inactive. In addition, the result in test [8], in test [9], in [16], in test [10], in test [17] and in test [11] was inactive. The compound was classed as inactive in test [18], in [19], in [12], in [13], in test [20] and in test [14]. For the same compound, the compound was classed as inactive in [15].
With `CCCCCCCC/C=C\CCCCCCCC(=O)O`, the AC50 in test [1] was 32 µM (active). For the same compound, the call in test [2], in test [3], in [4], in [5], in [6] and in [7] was inactive. The call in [9], in test [10], in [17], in test [11], in test [18] and in [19] was inactive. Moreover, the outcome in [12], in test [20] and in test [15] was inactive.
Consider `CC(=O)OC1C2(C)CCC(C2)C1(C)C` (configuration not stated), for which the compound was called inactive in test [1], in test [2], in [3], in [4], in test [5] and in test [6]. Also, the call in [7], in [8], in test [9], in test [10], in [17] and in test [11] was inactive. Also, the call in test [19], in test [12], in test [20], in test [14] and in test [15] was inactive.

By AC50 is commonly meant the concentration giving half of the maximal activity seen.
